Assay outcomes as filed in PubChem.
BoNT-F LC inh – blocks Botulinum neurotoxin F light chain protease; Multiplex microsphere protease cleavage assay, flow cytometry; inhibition, % at 10 µM; actives 0.22% (n = 360,000); AID 588497; in the data active = inhibition above about 35%, passing the limit was not always enough; inconclusive = no clear call, values can overlap the other calls
GDH-TPI counter-1 – counter-screen for M. tuberculosis FBA inhibitors: GDH-TPI coupled enzymes | GDH-TPI coupled enzyme counterscreen, NADH absorbance | inhibition, % at 4.8 µM | actives 1.2% (n = 360,000) | AID 588335; in the data active = inhibition above about 30%
Anthrax LF inh2 – anthrax lethal factor protease inhibition. actives 0.12% (n = 360,000). inhibition, % at 10 µM. multiplex microsphere protease cleavage assay, LF; in the data active = inhibition above about 30%; inconclusive = no clear call, values can overlap the other calls
Bead autofluor – compound fluorescence in toxin protease inhibitor counterscreen. AID 624483. compound autofluorescence counterscreen, microsphere flow cytometry; stronger effect = higher value. fluorescence intensity (test concentration not listed). actives 3.1% (n = 360,000); in the data active = fluorescence intensity above about 16000; inconclusive = no clear call, values can overlap the other calls
FBA Mtb inh – Mtb fructose-bisphosphate aldolase inhibition. inhibition, % at 1 µM. actives 2.3% (n = 360,000). purified M. tuberculosis FBA, fluorescence read-out. AID 588726
BoNT-A LC inh2 – BoNT A light chain protease inhibition; multiplex microsphere protease substrate cleavage, flow cytometry; inhibition, % at 10 µM; actives 0.17% (n = 360,000); AID 588499; in the data active = inhibition above about 30%; inconclusive = no clear call, values can overlap the other calls
Mtb FBA confirm – Mtb FBA inhibition, confirmed; shares compounds with FBA Mtb inh; purified M. tuberculosis FBA, fluorescence read-out; inhibition, % at 1 µM; actives 78% (n = 5,600); AID 651616
GDH-TPI counter-2 – inhibits GDH-TPI coupling enzymes, flagging Mtb FBA hits; shares compounds with FBA Mtb inh; AID 652141; actives 81% (n = 5,600); inhibition, % at 1 µM; GDH-TPI coupled enzyme counterscreen, fluorescence; in the data active = inhibition above about 10%
GDH-TPI dose – inhibits GDH-TPI coupling enzymes in dose response | actives 79% (n = 170) | shares compounds with FBA Mtb inh | GDH-TPI coupled enzyme assay, fluorescence, artifact counterscreen | IC50, µM | AID 652145; call rule not given here
Of the large screens only hits and unclear results are named; the others gave an inactive call (follow-up assays come after a bar, where shown). Compounds with a hit are over-represented: about 6.6% of the library has one in this group of screens. Rule as the data show it, unless noted: active = inhibition above about 27%; inactive = the rest.

COc1ccc2[nH]c(=O)c(CN(C(=O)NC3CCCCC3)C3CCCCC3)cc2c1	none
COCCn1c(N)c(C(=O)NCc2cccs2)c2nc3ccccc3nc21	Bead autofluor 20185, FBA Mtb inh 101.4 | Mtb FBA confirm 116.4 | GDH-TPI counter-2 76.9
CNC(=O)c1cc2cc(OC)ccc2n1CCN(C)C	FBA Mtb inh 29.4 | Mtb FBA confirm 109.8 | GDH-TPI counter-2 74.3
CCN(CC)C(=O)c1ccc(-c2cccs2)s1	none
CS(=O)(=O)Nc1ccc(C(=O)Nc2ccc(S(=O)(=O)Nc3nccs3)cc2)cc1	none
CCCCOC(=O)C1=C(C)Nc2nnnn2C1c1ccc(OC)c(OC)c1OC (configuration not stated)	none
CCCC(C(=O)Nc1ccc2c(C)cc(=O)oc2c1)c1ccccc1 (configuration not stated)	FBA Mtb inh 28 | Mtb FBA confirm inactive | GDH-TPI counter-2 inactive | GDH-TPI dose 2.8
COc1cc(C#Cc2c(-c3cncn3C)n(C)c3ccc(-c4ccc(OC)nc4)cc23)cc(OC)c1	none
NC(=S)N/N=C/c1ccc2cccc(OCc3ccccc3)c2n1	BoNT-F LC inh inconclusive, FBA Mtb inh 40 | Mtb FBA confirm 47 | GDH-TPI counter-2 37
Cc1ccc(CN(CC(O)COc2cccc3[nH]cc(C)c23)C(C)(C)C)cc1 (configuration not stated)	BoNT-F LC inh inconclusive
CCCCC(C(=O)NC(C)(C)C)N(Cc1ccccc1Cl)C(=O)c1snc(C(N)=O)c1N (configuration not stated)	none
O=C(Nc1c(F)cc(F)cc1Br)c1cc(-c2ccco2)on1	none
c1ccc2c(c1)COc1c3ncccc3nn1-2	FBA Mtb inh 32.6 | Mtb FBA confirm 36.9 | GDH-TPI counter-2 32.1
Cc1cccc2c(N)c3c(nc12)N(C)CC3	FBA Mtb inh 31 | Mtb FBA confirm 77 | GDH-TPI counter-2 45
O=C(Nc1ccc(NC(=O)C2CC2)cc1)c1cccs1	none
O=C(/C=C/c1c(F)cccc1Cl)Nc1ccncc1	none
O=C(N/N=C/c1c(O)n(C2CC2)c(=S)[nH]c1=O)c1ccccc1O	none
CCNc1cc2n(c(=O)n1)CCc1cc(OC)c(OC)cc1-2	none
Cc1cc(OC(C)C(=O)NCCCN2CCOCC2)c2c(C)cc(=O)oc2c1 (configuration not stated)	FBA Mtb inh 56 | Mtb FBA confirm inactive | GDH-TPI counter-2 inactive | GDH-TPI dose 2.7
O=S(=O)(c1ccc(Cl)cc1)N1CCCc2ccccc21	none
COc1cccc(OC)c1-c1nnc(-c2cn(C)c3ccccc23)o1	FBA Mtb inh 80.2 | Mtb FBA confirm active | GDH-TPI counter-2 177.9
CCOc1ccc2oc(C(=O)OCC(=O)NC3CC3)c(C)c2c1	FBA Mtb inh 40.1 | Mtb FBA confirm 62.0 | GDH-TPI counter-2 47.2
COc1ccc(CN2CCN(c3ccccn3)CC2)c(OC)c1	none
COc1ccc2c(c1)cc(C(=O)N[C@H](C(=O)N1CCC[C@H]1C(=O)O)C(C)C)n2C	FBA Mtb inh 106.1 | Mtb FBA confirm 159.2 | GDH-TPI counter-2 112.8
CCN(CC)c1ccc(/C=N/N2C(=O)c3ccccc3C2=O)c(O)c1	none
CCOc1ccc(/C=N/NC(=S)NC2CC3CC2C2C=CCC32)cc1 (configuration not stated)	none (no result: BoNT-F LC inh, Anthrax LF inh2, Bead autofluor, BoNT-A LC inh2)
Cc1ccc2nc(-c3ccc(NC(=O)CCN4C(=O)c5ccccc5C4=O)cc3)sc2c1	FBA Mtb inh 97 | Mtb FBA confirm 162 | GDH-TPI counter-2 122
N#C/C(=C\c1cc(Br)ccc1F)C(=O)NC1CC1	none
OC(c1ccc(F)cc1)c1ncc(-c2cccc3ccccc23)[nH]1 (configuration not stated)	FBA Mtb inh 48.9 | Mtb FBA confirm inactive | GDH-TPI counter-2 inactive
CCN(C(=O)c1cc2c(=O)[nH]c3ccc(C)cc3c2s1)c1ccccc1C	none
COc1cc(S(=O)(=O)N2CC(=O)Nc3ccccc32)ccc1NC(C)=O	none
Cc1cccn2c(=O)c3cc(C(=O)N4CCCC(C)C4)sc3nc12 (configuration not stated)	none
Cc1c(OCC(=O)NC2CC(C)(C)NC(C)(C)C2)ccc2c3c(c(=O)oc12)CCC3	FBA Mtb inh 32 (no result: BoNT-F LC inh, Anthrax LF inh2, Bead autofluor, BoNT-A LC inh2) | Mtb FBA confirm 43 | GDH-TPI counter-2 35
Cc1nc2nc(COc3ccccc3)nn2c(C)c1Cl	FBA Mtb inh 38.7 | Mtb FBA confirm active | GDH-TPI counter-2 188.5
CC(=O)Nc1ccc(S(=O)(=O)NCC(=O)OCC(=O)N2CCN(c3ccccc3)CC2)cc1	none
Cc1cc(C)c2nc(-c3ccccn3)cc(C(=O)NCc3cc(C)n(C)n3)c2c1	FBA Mtb inh 76 | Mtb FBA confirm 68 | GDH-TPI counter-2 53
COc1cccc(-c2cc3nc(-c4ccccc4)cc(N4CCCC(O)C4)n3n2)c1 (configuration not stated)	FBA Mtb inh 102 | Mtb FBA confirm 199 | GDH-TPI counter-2 141
CC1(C(=O)NCCc2ccccc2)Cc2c(-c3ccc(C(N)=O)cc3)ccnc2O1 (configuration not stated)	none
CCN(CC)CCN(Cc1cc2cc3c(cc2[nH]c1=O)OCO3)C(=S)NCCCOC	FBA Mtb inh 39 (no result: BoNT-F LC inh, Anthrax LF inh2, Bead autofluor, BoNT-A LC inh2) | Mtb FBA confirm 97 | GDH-TPI counter-2 81
CCOC(=O)Cn1ccc(NC(=O)c2ccc3c(c2)OCO3)n1	none
CCNc1nc(Oc2ccc(C#N)cc2)cc(C(F)(F)F)n1	FBA Mtb inh 55.9 | Mtb FBA confirm 130.9 | GDH-TPI counter-2 87.8
O=C(c1cc2ccccn2n1)N1CCN(Cc2ccccc2)CC1	none
COc1ccc(-c2ccc3c(c2)CN(C(=O)NC2CCCCC2)Cc2cnnn2-3)cc1	FBA Mtb inh 86.4 (no result: GDH-TPI counter-1) | Mtb FBA confirm 52.3 | GDH-TPI counter-2 41.3
CN(C)CCCN(C(=O)c1ccc(S(=O)(=O)N2CCCCCC2)cc1)c1nc2c(F)cc(F)cc2s1	Bead autofluor inconclusive
COc1ccc(NC(=O)c2cc3c(=O)n4ccccc4nc3n2C)c(OC)c1	none
Cc1cccc(NC(=S)NC(NC(=O)c2ccco2)C(Cl)(Cl)Cl)c1 (configuration not stated)	FBA Mtb inh 74 | Mtb FBA confirm 89 | GDH-TPI counter-2 95
Cc1ccc(-n2c(SCC(=O)Nc3cccc(S(N)(=O)=O)c3)nc3ccccc32)cc1	none
COCCNC(=O)c1oc2ccc3c(c2c1C)C(O)CC(C)(C)O3 (configuration not stated)	FBA Mtb inh 37.5 | Mtb FBA confirm 51.9 | GDH-TPI counter-2 41.6
CC(=O)Nc1ccc2[nH]c(C)cc(=O)c2c1	none
Cc1cc(OCC(=O)Nc2cccnc2)c2c(C)cc(=O)oc2c1	FBA Mtb inh 78 | Mtb FBA confirm inactive | GDH-TPI counter-2 inactive
Cn1c2ccc(F)cc2c2ncn(Cc3ccccn3)c(=O)c21	FBA Mtb inh 27.5 | Mtb FBA confirm 47.1 | GDH-TPI counter-2 40.9
